Results published in PubChem BioAssay AID720513 (Broad Institute, 2013).
Hit rate of the full screen: of about 2,100 compounds, about 480 (23%) were called active. Inconclusive results (about 5%) are left out.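 Rule for the calls: active = fitted curve reaches 40% activation at or below the top valid concentration, in every replicate test; inconclusive = replicate tests disagree on the call; inactive = the rest, including activity in the opposite direction.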 The list is a sample of the results. Measured potencies and affinities stand elsewhere.

Assay: PGC1a acetylation increase, cellular AlphaLISA – cell-based, cherry-picked samples, set 6, dose response (AID 720513);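 note: cells made to overexpress flag tagged PGC1a plus GCN5 acetyltransferase by viral infection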
Conditions: U2OS PGC1a acetylation AlphaLISA, overnight, 0 = neutral, -100 = inhibitor control; series mostly up to 19.5 µM

outcome, inactive:
Cn1c(=O)c2cc(S(=O)(=O)NCCC(=O)NCc3ccccc3Cl)ccc2n(C)c1=O, O=C(COc1ccc(Br)cc1)NCCNC(=O)c1cccnc1, CCCNC(=O)c1ccc(COc2ccc(Cl)cc2)o1, Cc1cc(OCC(=O)NNC(=O)c2cnccn2)cc(C)c1Cl, CCOc1ccc2nc(NCCCNC(=O)c3cc(OC)c(OC)c(OC)c3)c(C#N)cc2c1, O=C(C[C@@H]1C[C@@H]2c3cc(NC(=O)Nc4ccccc4F)ccc3O[C@@H]2[C@H](CO)O1)NCc1ccc(Oc2ccccc2)cc1, CCc1cc2c(N3CCN(c4nnc(CC)s4)CC3)ncnc2s1, COc1ccc(-c2ccc(C3[C@@H]4CN(Cc5cc(OC)cc(OC)c5)C[C@H]3N4)cc2)cc1 (some centres not stated), COc1cccc(-c2ccc(C3[C@H]4CNC[C@@H]3N4Cc3ccc4c(c3)OCO4)cc2)c1 (some centres not stated), O=C(Nc1ccccc1)C1=C(c2ccccc2)S(=O)(=O)CCS1(=O)=O, Cn1nc(-c2ccccn2)nc2c(=O)n(C)c(=O)nc1-2, COc1cc(C(=O)N2CCN(S(=O)(=O)c3cccc(F)c3)CC2)ccc1OCC(=O)N1CCOCC1, CN(C)c1ccc(C=C2SC(=S)NC2=O)cc1, CCOC(=O)/C(C#N)=C1/C(=O)N(Cc2ccccc2)c2ccccc21, CC(=O)c1coc2c1cc(O)c1ccccc12, CCOCCCNc1nc2c(c(=O)n(C)c(=O)n2C)n1CCCc1ccccc1, CSc1nc2c(c(=O)[nH]c(=O)n2C)n1Cc1ccccc1, Cn1c(=O)c2c(ncn2CC(=O)O)n(C)c1=O, CCOCCn1c(N2CCN(c3ccccc3)CC2)nc2c1c(=O)n(C)c(=O)n2C, CCn1c(Oc2ccccc2F)nc2c1c(=O)n(C)c(=O)n2C, C/C=C/Cn1c(SCc2ccc(Cl)cc2)nc2c1c(=O)[nH]c(=O)n2C, CC(C)CN1CCN(C(=O)COC(=O)c2ccc(S(C)(=O)=O)c([N+](=O)[O-])c2)CC1, CCC(=O)N[C@H]1CC[C@H](CC(=O)OC)O[C@H]1CO, CCCc1ccc(C(O)c2ncc(-c3cccc(F)c3)[nH]2)cc1 (configuration not stated), COc1ccc(S(=O)(=O)Nc2ccc3c(c2)C(=O)N([C@H](C)CO)C[C@@H](C)[C@H](CN(C)C(=O)Nc2ccc(C(F)(F)F)cc2)OCCCC[C@@H](C)O3)cc1, O=C(OCc1nnc(-c2ccccc2)o1)C1=COCCO1, C=CCn1c(SCc2c(C)noc2C)nc2ccccc2c1=O, C[C@@H]1CN([C@@H](C)CO)S(=O)(=O)c2ccc(-c3ccccc3)cc2O[C@@H]1CN(C)C(=O)c1ccccc1F, CCn1c(C(C)NC(=O)c2ccccc2C)n[nH]c1=S (configuration not stated), COc1ccc(C#Cc2ccc([C@H]3[C@@H](CO)N4CCCCN(C(=O)Nc5ccccc5)C[C@H]34)cc2)cc1, O=C(Cn1ncc(Cl)c(Cl)c1=O)NC(=O)NC1CCCCC1, CO[C@@H]1CN(C)C(=O)c2cc(NC(C)=O)ccc2OC[C@H](C)N(Cc2cc(F)ccc2F)C[C@H]1C, N#C/C(=C/c1ccc(OCc2ccc(C(=O)O)cc2)c(Br)c1)c1cccc(F)c1, C[C@H]1CN([C@@H](C)CO)S(=O)(=O)c2ccc(Br)cc2O[C@@H]1CN(C)S(=O)(=O)c1ccccc1F, CCN(C[C@@H]1N[C@@H](CO)[C@H]1c1ccc(-c2ccc(F)cc2)cc1)C(=O)CN(C)C, COc1ccccc1C#Cc1ccc([C@H]2[C@H](C#N)N(C(=O)C3CCCC3)[C@H]2CO)cc1, O=S(=O)(c1ccc(Cl)cc1)c1snnc1-c1ccccc1, Clc1ccc(-c2csc(N3CCSCC3)n2)cc1, C[C@@H]1CN([C@@H](C)CO)C(=O)CCCn2cc(nn2)CO[C@H]1CN(C)S(=O)(=O)c1ccccc1, CCCn1c(-c2ccccc2)cc(SC)c(C#N)c1=O, COc1c(O)cc(O)c2c(=O)cc(-c3ccccc3)oc12, C=CCn1c(C)nnc1SCC(=O)NC1CC1, CC(C)c1ccc(NC(=O)CCNS(=O)(=O)c2cccc3nonc23)cc1, Cc1cc(C)nc(SCC(=O)OCN2C(=O)c3ccccc3C2=O)n1, CCN(c1ccccc1)S(=O)(=O)c1ccc(OC)c(NC(=O)Cc2ccc(F)cc2)c1, COc1ccccc1NS(=O)(=O)c1cccc(NC(=O)C2CC(=O)N(Cc3ccccc3)C2)c1 (configuration not stated), CCc1ccc(Nc2nnc(SCC(=O)Nc3ccc(C(=O)O)cc3)s2)cc1, CCOc1ccccc1C(=O)NCCCCCC(=O)O, COCCNC(=O)CN1CCC(NC(=O)C(C)(C)C)CC1, O=C(c1cc2ccccc2o1)N1CC=C(c2ccccc2)CC1, CC1=Nc2ccccc2N=C(NC(=O)CN2CCN(c3ccccc3)CC2)C1c1ccccc1 (configuration not stated), COc1cc(C2C(C#N)=C(N)Oc3c2oc(CO)cc3=O)cc(OC)c1OC (configuration not stated), CC(C)N1CCc2c(sc(NC(=O)C3CCCCC3)c2C(N)=O)C1, COC(=O)[C@@]1(Cc2ccccc2CN=[N+]=[N-])N=C(c2ccc(OCCCO)cc2)O[C@H]1c1ccccc1, Cc1ccccc1-n1nnnc1Sc1nnnn1-c1ccccc1, Cc1ccccc1Cn1nc(C)c(NC(=O)c2cc(-c3cccs3)on2)c1C, NC(=O)COC(=O)/C=C/c1ccc2ccccc2n1, COc1ccc(S(=O)(=O)N2c3ccc(F)cc3CCC2C)cc1 (configuration not stated), CCOc1ccc(N2C(=O)Cc3ccccc3C2=O)cc1, O=C(CCc1nc2ccccc2c(=O)[nH]1)OCC(=O)N1CCc2ccccc21, CCc1ccc(N2CC(O)=C(c3nc4ccccc4c(=O)[nH]3)C2=N)cc1, CO[C@H]1CN(C)C(=O)c2ccc(NC(=O)c3ccno3)cc2OC[C@H](C)NC[C@H]1C, Cc1cccc(C)c1NC(=O)CN(C)C(=O)c1cc(S(=O)(=O)N(C)C)ccc1N1CCCC1, COc1ccccc1C(=O)Nc1ccc2c(c1)nc(CCNC(=O)c1ccco1)n2C, Cc1ccc2nsnc2c1S(=O)(=O)N(Cc1ccco1)Cc1cc2cccc(C)c2[nH]c1=O, CN(Cc1ccccc1)S(=O)(=O)c1ccc(S(=O)(=O)N(Cc2ccc(F)cc2)C2CCCC2)cc1, COc1ccc(-c2csc(N(CCCN(C)C)C(=O)c3ccc(Br)cc3)n2)cc1, COc1ccc(-c2csc(N(CCCN(C)C)C(=O)c3cccs3)n2)cc1, CO[C@H]1CN(C)C(=O)c2cc(NC(C)=O)ccc2OC[C@@H](C)N(CC2CCCCC2)C[C@@H]1C, CC(c1n[nH]c(=S)n1Cc1ccccc1)N(C)C (configuration not stated), CCCCSCCCNC(=O)c1cn(C)c2ccc(S(=O)(=O)N3CCCC3)cc2c1=O, O=S(=O)(c1ccc2[nH]ccc2c1)N1CCCCCC1, CCNc1nc(Oc2ccc(C#N)cc2)cc(C(F)(F)F)n1, COc1ccccc1C(=O)Oc1cc(N)n(S(=O)(=O)c2ccc(C)cc2)n1, CCOC(=O)C1=C(C)N=C2SC(C(=O)OC)=CC(=O)N2C1c1cccc(OC)c1 (configuration not stated), Cn1c(Cl)cnc1C1CC(=O)c2cc(Cl)ccc2O1 (configuration not stated), Cc1noc(C)c1NC(=O)N(C)C[C@@H]1Oc2c(NS(=O)(=O)c3cn(C)cn3)cccc2C(=O)N([C@@H](C)CO)C[C@@H]1C, CO[C@@H]1CN(C)C(=O)c2cc(NS(=O)(=O)c3ccc(Cl)cc3)ccc2OC[C@H](C)N(C)C[C@H]1C, CC(C)C#Cc1ccc2c(c1)O[C@@H](CN(C)C(=O)C1CC1)[C@@H](C)CN([C@@H](C)CO)S2(=O)=O, Cc1cccc(C)c1NC(=O)C(NC(=O)c1ccccn1)c1ccc([N+](=O)[O-])cc1 (configuration not stated), CCCCCC(=O)N1C[C@H](n2cc(-c3ccc(F)cc3)nn2)[C@@H](O)C[C@@H]1c1ccc(C)cc1, CCOC(=O)C1=C(CS(=O)(=O)c2ccccc2)NC(=O)NC1c1ccc(O)c(OC)c1 (configuration not stated), CCOC(=O)CC1C(=O)NCCN1S(=O)(=O)c1ccc(C)cc1 (configuration not stated), OC[C@@H]1[C@H](c2ccc(C#CC3CCCC3)cc2)[C@H]2CN(CCC(F)(F)F)CCCCN12, CO[C@H]1CN(C)C(=O)c2cc(NC(=O)NC(C)C)ccc2OC[C@H](C)N(Cc2ccc(-c3ccccn3)cc2)C[C@@H]1C, CCCS(=O)(=O)N1CCCC(C(=O)NCCCOC(C)C)C1 (configuration not stated), Cc1ccc(-c2nc(NC(=O)c3nn(C)cc3[N+](=O)[O-])sc2C)cc1, Cc1nnc(NC(=O)CSc2ncc(-c3ccccc3)[nH]2)s1, CO[C@H]1CN(C)C(=O)c2ccc(NS(=O)(=O)c3ccccc3)cc2OC[C@@H](C)N(C(=O)NC(C)C)C[C@@H]1C, O=C(c1cc(Cl)ccc1Cl)N1CCc2ccccc21, O=C(c1ccccc1Cl)N1CCNCC1, O=C(O)c1ccccc1C(=O)N1CCN(C(=O)c2ccccc2Cl)CC1, C[C@H](CO)N1C[C@H](C)[C@@H](CN(C)Cc2cncnc2)Oc2cc(C#CC3CC3)ccc2S1(=O)=O, O=C(COn1nnc2ccc(Cl)cc21)NC12CC3CC(CC(C3)C1)C2, CC(C)(C)OC(=O)NCCc1nnc(SCc2ccc(Cl)cc2)o1, OC(CN1c2ccccc2Sc2ccccc21)Cn1nnc2ccccc21 (configuration not stated), CCOc1ccccc1OCCn1nnc2ccccc21
